Each structure is given as a SMILES string. About 14,000 (4.5%) of roughly 310,000 compounds showed an effect of 50% or more. Effects have a minus sign here. The entries come from a sample that favours strong results as a whole.
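Also: peak tail current of the secondary pulse compared with the same well before compound.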

In this test the target is human ether-à-go-go-related gene (hERG) potassium channel (human, UniProt Q12809). The test is described as follows: primary screen, population patch clamp on CHO cells stably expressing hERG; higher = less effect of the substance.
Chain of human ether-à-go-go-related gene (hERG) potassium channel (Q12809 whole entry, looked up): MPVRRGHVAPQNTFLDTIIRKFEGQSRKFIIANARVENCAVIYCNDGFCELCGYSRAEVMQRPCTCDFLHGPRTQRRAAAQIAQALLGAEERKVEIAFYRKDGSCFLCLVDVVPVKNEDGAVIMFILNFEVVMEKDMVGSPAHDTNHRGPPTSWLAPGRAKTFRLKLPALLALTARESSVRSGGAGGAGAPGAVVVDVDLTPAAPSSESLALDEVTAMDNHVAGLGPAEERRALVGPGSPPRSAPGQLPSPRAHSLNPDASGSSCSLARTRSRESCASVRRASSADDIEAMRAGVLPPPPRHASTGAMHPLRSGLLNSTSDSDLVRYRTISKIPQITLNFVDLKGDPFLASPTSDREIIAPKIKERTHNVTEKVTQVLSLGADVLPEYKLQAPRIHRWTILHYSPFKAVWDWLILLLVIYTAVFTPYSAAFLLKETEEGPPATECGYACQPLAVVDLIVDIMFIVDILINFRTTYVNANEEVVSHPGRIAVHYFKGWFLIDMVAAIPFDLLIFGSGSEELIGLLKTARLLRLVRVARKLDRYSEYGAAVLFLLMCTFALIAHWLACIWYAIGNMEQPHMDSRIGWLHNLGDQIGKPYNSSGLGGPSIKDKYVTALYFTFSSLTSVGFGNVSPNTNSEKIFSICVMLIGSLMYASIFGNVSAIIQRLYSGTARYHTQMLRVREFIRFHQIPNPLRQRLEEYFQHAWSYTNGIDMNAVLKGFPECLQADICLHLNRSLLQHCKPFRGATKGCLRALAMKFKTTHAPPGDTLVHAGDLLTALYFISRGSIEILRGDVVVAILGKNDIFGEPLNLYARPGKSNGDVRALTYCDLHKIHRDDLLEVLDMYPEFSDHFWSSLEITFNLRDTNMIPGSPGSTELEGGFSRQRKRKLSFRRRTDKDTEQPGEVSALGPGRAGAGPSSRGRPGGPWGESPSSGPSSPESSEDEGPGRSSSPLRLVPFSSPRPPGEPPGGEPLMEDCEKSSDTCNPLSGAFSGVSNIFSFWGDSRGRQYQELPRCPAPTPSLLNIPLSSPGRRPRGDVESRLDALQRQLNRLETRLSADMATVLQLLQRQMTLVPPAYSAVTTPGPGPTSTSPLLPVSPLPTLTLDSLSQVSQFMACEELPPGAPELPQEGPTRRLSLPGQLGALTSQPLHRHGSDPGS
`CCN(CC)C(=O)C1CCCN(c2ccc([N+](=O)[O-])cc2[N+](=O)[O-])C1` (centres unmarked): the “hERG current change (%, negative = inhibition) at 10uM” value is on record as -38.3%.

As to `C=CCOC(=O)C(C#N)c1nc2ccccc2nc1N1CCN(Cc2ccccc2)CC1` (centres unmarked), the “hERG current change (%, negative = inhibition) at 10uM” value was -62.1%.

Take `Cc1cc(N)n2nc(C)c(-c3ccccc3)c2n1`: the “hERG current change (%, negative = inhibition) at 10uM” value is -21.9%.

On to `CC(=O)N1CCC2(CC1)CC(=O)c1cc(Cl)ccc1O2`, for which the “hERG current change (%, negative = inhibition) at 10uM” value is recorded as -55.2%.

In the case of `Cc1ccc(NS(=O)(=O)c2ccc3c(c2)n(C)c(=O)n3C)cc1C`, the “hERG current change (%, negative = inhibition) at 10uM” value is given as 14.2%.

Consider `Cc1nc2ccc(Br)cn2c1NC(C)(C)C`, for which the “hERG current change (%, negative = inhibition) at 10uM” value is on record as -20.9%.

In the case of `CC(NC(=O)CCNS(=O)(=O)c1cccc2nsnc12)c1ccccc1` (centres unmarked), the “hERG current change (%, negative = inhibition) at 10uM” value was -8.74%.

In the case of `NC(=O)c1ccccc1NC(=O)CN1CCOCC1`, the “hERG current change (%, negative = inhibition) at 10uM” value is 7.22%.

As to `O=C(O)c1ccc(NC(=O)C2(c3ccccc3)CCOCC2)cc1`, the “hERG current change (%, negative = inhibition) at 10uM” value is recorded as -5.57%.

For `c1ccc(OCCCn2nnc(-c3ccc(N4CCOCC4)cc3)n2)cc1`, the “hERG current change (%, negative = inhibition) at 10uM” value was 15.4%.

Consider `Cc1cc[n+](CC(=O)c2ccc(NC(=O)c3ccccc3)cc2)c2ccccc12.[Br-]`, for which the “hERG current change (%, negative = inhibition) at 10uM” value is on record as 7.1%.

`COc1ccc(CNCC(O)(c2ccccc2)c2ccc(F)cc2)cc1OC` (centres unmarked): the “hERG current change (%, negative = inhibition) at 10uM” value is listed as -61.2%.

As to `Cc1ccc(OCCCCNC(C)(C)C)c([N+](=O)[O-])c1.O=C(O)C(=O)O`, the “hERG current change (%, negative = inhibition) at 10uM” value is -4.42%.

Take `O=C(c1ccco1)N(Cc1cccc(F)c1)C1CCS(=O)(=O)C1` (centres unmarked): the “hERG current change (%, negative = inhibition) at 10uM” value was found to be -5.78%.

As to `C=CCc1ccccc1OCC(O)CN1C(=O)c2ccccc2C1=O` (centres unmarked), the “hERG current change (%, negative = inhibition) at 10uM” value was -27.2%.

With `COc1ccccc1NC(=O)CCCC(=O)OCC(F)(F)C(F)F`, the “hERG current change (%, negative = inhibition) at 10uM” value worked out at -1.37%.

For the molecule `O=C(CN1CCN(Cc2ccccc2)CC1)c1c[nH]c2ccccc12`, the “hERG current change (%, negative = inhibition) at 10uM” value is recorded as -56.5%.

On to `Cc1sc2ncnc(N3CCN(C(=O)c4ccco4)CC3)c2c1C`, for which the “hERG current change (%, negative = inhibition) at 10uM” value is -61.8%.

For `Cc1ccsc1/C=N/Nc1ncc(Cl)cc1Cl`, the “hERG current change (%, negative = inhibition) at 10uM” value was found to be 5.75%.

Regarding `Cc1nnc(SCc2ccccc2)nc1/C=C/NOCc1ccc(Cl)cc1Cl`, the “hERG current change (%, negative = inhibition) at 10uM” value is given as 13.9%.

On to `Cl.O=C(c1cc2ccccc2o1)N1CCN(Cc2ccccc2)CC1`, for which the “hERG current change (%, negative = inhibition) at 10uM” value worked out at -32.6%.

For the molecule `Cc1ccc(C)c(S(=O)(=O)N2CCCC2CNC(=O)c2ccc([N+](=O)[O-])cc2)c1` (centres unmarked), the “hERG current change (%, negative = inhibition) at 10uM” value is -81.8%.

Take `CCOc1ccc(-c2nc(C)sc2CC(=O)O)cc1`: the “hERG current change (%, negative = inhibition) at 10uM” value is 11%.

For `COc1ccc(-c2cnnc(N/N=C/C(C)=C/c3ccccc3)n2)cc1`, the “hERG current change (%, negative = inhibition) at 10uM” value is recorded as -9.57%.

Take `CCOC(=O)C1CCN(S(=O)(=O)c2ccc(C)cc2)CC1`: the “hERG current change (%, negative = inhibition) at 10uM” value is 3.36%.

With `CCC(=O)c1ccc(N2CCN(C(=O)Cc3ccccc3)CC2)c(F)c1`, the “hERG current change (%, negative = inhibition) at 10uM” value is recorded as -36.5%.

Regarding `COc1ccc(C(=O)NCC(=O)OCc2ccc(Cl)cc2Cl)cc1OC`, the “hERG current change (%, negative = inhibition) at 10uM” value is -6.66%.

For `CC(C)(C)NC(=O)CCC1COc2ccccc2O1` (centres unmarked), the “hERG current change (%, negative = inhibition) at 10uM” value is recorded as -4.27%.

As for `NC(=S)Cc1nc2n(n1)Cc1ccccc1-2`, the “hERG current change (%, negative = inhibition) at 10uM” value was 21.6%.

For `O=C(NCCCc1ccncc1)C1CCC(=O)N(Cc2cccc(F)c2)C1` (centres unmarked), the “hERG current change (%, negative = inhibition) at 10uM” value is -14.5%.

With `CCOC(=O)C1(Cc2cccc(F)c2)CCN(Cc2cnc(C)s2)CC1`, the “hERG current change (%, negative = inhibition) at 10uM” value is listed as -2.73%.

As to `COc1ccc(CCC(=O)Nc2ccc(S(=O)(=O)N3CCCC3)cc2)cc1OC`, the “hERG current change (%, negative = inhibition) at 10uM” value is -11.8%.

`CN1/C(=C\C=Nc2cc(S(=O)(=O)N3CCOCC3)ccc2N2CCOCC2)C(C)(C)c2ccccc21`: the “hERG current change (%, negative = inhibition) at 10uM” value is given as -71%.

With `C/C(=N\NC(=O)CC(C)C)c1ccc(Cl)c(Cl)c1`, the “hERG current change (%, negative = inhibition) at 10uM” value is given as 30.7%.

Regarding `CC1(C)Cc2cccc(OCC(=O)NCc3ccccc3F)c2O1`, the “hERG current change (%, negative = inhibition) at 10uM” value is on record as -5.79%.

Consider `Cc1cccc(CSc2ccc(S(=O)(=O)N3CCCC3)cn2)c1`, for which the “hERG current change (%, negative = inhibition) at 10uM” value is on record as 5.24%.

`N#CC[N+]1(CCCNP2(=O)C=C(c3ccccc3)OC(c3ccccc3)=C2)CCOCC1.[Cl-]`: the “hERG current change (%, negative = inhibition) at 10uM” value is reported as -63.5%.

Take `Nc1ccc(C(=O)Nc2ccccc2C(=O)O)cc1`: the “hERG current change (%, negative = inhibition) at 10uM” value is on record as 10.2%.

In the case of `CC1(/[N+]([O-])=C/c2cccc(Cl)c2)CCCCC1=O` (centres unmarked), the “hERG current change (%, negative = inhibition) at 10uM” value is listed as 4.74%.

Take `COc1ccc(/C=C(\C#N)C(=O)NC(C)c2ccccc2)cc1O` (centres unmarked): the “hERG current change (%, negative = inhibition) at 10uM” value is given as -24.2%.

As to `O=C(Nc1ccccc1)c1cccn(Cc2ccccc2)c1=O`, the “hERG current change (%, negative = inhibition) at 10uM” value is given as 13.7%.

`COc1ccc(OCC(O)Cn2c(N3CCCCC3)nc3c2c(=O)[nH]c(=O)n3C)cc1` (centres unmarked): the “hERG current change (%, negative = inhibition) at 10uM” value is -5.73%.

As for `Cc1ccc(-c2[nH]ncc2CNCCc2cnn(-c3ccccc3)c2)cc1C`, the “hERG current change (%, negative = inhibition) at 10uM” value was -66.4%.

In the case of `CN(C)C(=O)Oc1c(Cl)cc(Cl)c2ccccc12`, the “hERG current change (%, negative = inhibition) at 10uM” value was -36.2%.

These data come from paper PMC4336329 (PLoS ONE, 2015).
